# According to ChEMBL document CHEMBL1961873, “Compounds: GSK PKIS; Assays: Nanosyn kinase panel” (2012):
# Legend:
# [1] = biological target: Mast/stem cell growth factor receptor Kit (Homo sapiens) (UniProt P10721); settings: at 1 µM
# [2] = test system: Mast/stem cell growth factor receptor Kit (Homo sapiens), P10721 [D816V]; settings: at 0.1 µM
# [3] = test system: Mast/stem cell growth factor receptor Kit (Homo sapiens), P10721 [D816V]; settings: at 1 µM
# [4] = test system: Mast/stem cell growth factor receptor Kit (Homo sapiens), P10721 [T670I]; settings: at 0.1 µM
# [5] = test system: Mast/stem cell growth factor receptor Kit (Homo sapiens), P10721 [T670I]; settings: at 1 µM
# [6] = test system: Mast/stem cell growth factor receptor Kit (Homo sapiens), P10721 [V560G]; settings: at 0.1 µM
# [7] = test system: Mast/stem cell growth factor receptor Kit (Homo sapiens), P10721 [V560G]; settings: at 1 µM
# [8] = biological target: Tyrosine-protein kinase Lck (Homo sapiens) (UniProt P06239); settings: at 0.1 µM
# [9] = biological target: Tyrosine-protein kinase Lck (Homo sapiens) (UniProt P06239); settings: at 1 µM
# [10] = biological target: Leukocyte tyrosine kinase receptor (Homo sapiens) (UniProt P29376); settings: at 0.1 µM
# [11] = biological target: Leukocyte tyrosine kinase receptor (Homo sapiens) (UniProt P29376); settings: at 1 µM
# [12] = biological target: Tyrosine-protein kinase Lyn (Homo sapiens) (UniProt P07948); settings: at 0.1 µM
# [13] = biological target: Tyrosine-protein kinase Lyn (Homo sapiens) (UniProt P07948); settings: at 1 µM
# [14] = biological target: Tyrosine-protein kinase Lyn (Homo sapiens) (UniProt P07948); settings: at 0.1 µM; remark: listed apart in the source
# [15] = biological target: Tyrosine-protein kinase Lyn (Homo sapiens) (UniProt P07948); settings: at 1 µM; remark: listed apart in the source
# [16] = biological target: T1, Tyrosine-protein kinase Mer (Homo sapiens) (UniProt Q12866); settings: at 0.1 µM
# T1 sequence (whole entry): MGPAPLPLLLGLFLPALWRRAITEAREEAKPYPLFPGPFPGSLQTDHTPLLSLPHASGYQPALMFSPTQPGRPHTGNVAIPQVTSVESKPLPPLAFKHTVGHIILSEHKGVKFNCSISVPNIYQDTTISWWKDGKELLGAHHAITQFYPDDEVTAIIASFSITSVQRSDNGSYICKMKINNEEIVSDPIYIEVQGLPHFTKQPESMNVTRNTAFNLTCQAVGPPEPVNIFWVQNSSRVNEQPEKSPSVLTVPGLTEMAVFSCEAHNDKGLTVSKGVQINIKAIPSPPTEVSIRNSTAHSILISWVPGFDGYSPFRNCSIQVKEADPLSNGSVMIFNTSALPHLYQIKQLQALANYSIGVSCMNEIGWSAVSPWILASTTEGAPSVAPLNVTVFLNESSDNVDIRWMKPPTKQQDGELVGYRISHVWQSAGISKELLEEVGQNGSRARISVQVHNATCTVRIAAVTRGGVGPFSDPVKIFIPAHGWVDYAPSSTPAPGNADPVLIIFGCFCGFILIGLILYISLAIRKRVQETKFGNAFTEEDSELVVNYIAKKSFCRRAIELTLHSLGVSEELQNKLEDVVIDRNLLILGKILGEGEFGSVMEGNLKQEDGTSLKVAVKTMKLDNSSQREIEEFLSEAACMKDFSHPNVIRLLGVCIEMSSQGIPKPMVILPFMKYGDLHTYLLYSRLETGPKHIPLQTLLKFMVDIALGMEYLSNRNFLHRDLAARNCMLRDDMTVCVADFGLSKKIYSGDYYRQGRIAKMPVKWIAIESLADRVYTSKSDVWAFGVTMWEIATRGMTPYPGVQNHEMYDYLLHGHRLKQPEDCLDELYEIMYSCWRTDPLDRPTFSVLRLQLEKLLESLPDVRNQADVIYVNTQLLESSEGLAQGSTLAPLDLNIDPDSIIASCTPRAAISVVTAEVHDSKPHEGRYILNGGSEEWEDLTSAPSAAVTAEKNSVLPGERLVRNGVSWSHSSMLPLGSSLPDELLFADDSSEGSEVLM
# [17] = biological target: T1, Tyrosine-protein kinase Mer (Homo sapiens); settings: at 1 µM
# [18] = biological target: Hepatocyte growth factor receptor (Homo sapiens) (UniProt P08581); settings: at 0.1 µM
# [19] = biological target: Hepatocyte growth factor receptor (Homo sapiens) (UniProt P08581); settings: at 1 µM
# [20] = biological target: T2, Muscle, skeletal receptor tyrosine-protein kinase (Homo sapiens) (UniProt O15146); settings: at 0.1 µM;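 also: values are mean inhibition of MuSK from the GSK PKIS kinase screening panel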
# T2 sequence (whole entry): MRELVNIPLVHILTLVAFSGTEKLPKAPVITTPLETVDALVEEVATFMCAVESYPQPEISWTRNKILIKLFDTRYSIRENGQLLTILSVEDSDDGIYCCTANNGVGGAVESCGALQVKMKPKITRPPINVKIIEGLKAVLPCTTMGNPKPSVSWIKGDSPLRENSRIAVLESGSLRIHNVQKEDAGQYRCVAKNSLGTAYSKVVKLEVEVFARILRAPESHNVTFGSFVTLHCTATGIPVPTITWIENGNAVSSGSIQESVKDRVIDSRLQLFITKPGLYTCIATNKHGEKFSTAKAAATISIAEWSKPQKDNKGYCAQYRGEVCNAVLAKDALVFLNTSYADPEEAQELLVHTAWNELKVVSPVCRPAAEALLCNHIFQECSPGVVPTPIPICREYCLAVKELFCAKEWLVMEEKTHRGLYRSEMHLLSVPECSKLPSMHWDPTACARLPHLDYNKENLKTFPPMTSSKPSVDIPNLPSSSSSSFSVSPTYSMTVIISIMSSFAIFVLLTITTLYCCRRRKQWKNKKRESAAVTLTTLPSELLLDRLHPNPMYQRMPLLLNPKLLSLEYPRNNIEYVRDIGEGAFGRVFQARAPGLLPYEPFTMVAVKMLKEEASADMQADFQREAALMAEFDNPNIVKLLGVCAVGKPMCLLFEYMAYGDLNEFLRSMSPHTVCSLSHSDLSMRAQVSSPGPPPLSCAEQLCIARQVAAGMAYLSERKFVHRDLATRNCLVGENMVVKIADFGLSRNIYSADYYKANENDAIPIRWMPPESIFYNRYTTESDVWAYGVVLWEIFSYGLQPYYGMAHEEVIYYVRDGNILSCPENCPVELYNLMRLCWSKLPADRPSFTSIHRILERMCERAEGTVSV
# Sequence of Tyrosine-protein kinase Lyn (Homo sapiens) (P07948 2-512 limits assumed): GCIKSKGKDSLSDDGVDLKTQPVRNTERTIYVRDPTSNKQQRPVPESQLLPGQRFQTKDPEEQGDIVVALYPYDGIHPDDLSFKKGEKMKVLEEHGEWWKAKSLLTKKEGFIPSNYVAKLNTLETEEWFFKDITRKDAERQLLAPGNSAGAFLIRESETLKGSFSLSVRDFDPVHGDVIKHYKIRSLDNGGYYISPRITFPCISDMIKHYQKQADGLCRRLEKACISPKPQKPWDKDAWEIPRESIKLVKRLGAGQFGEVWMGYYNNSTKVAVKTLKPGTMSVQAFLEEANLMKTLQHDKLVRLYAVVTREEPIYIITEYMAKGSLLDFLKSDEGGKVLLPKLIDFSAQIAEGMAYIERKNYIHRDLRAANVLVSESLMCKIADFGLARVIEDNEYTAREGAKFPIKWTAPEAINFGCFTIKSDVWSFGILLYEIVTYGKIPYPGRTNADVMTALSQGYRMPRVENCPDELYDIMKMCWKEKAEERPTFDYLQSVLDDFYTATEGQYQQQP
# Sequence of Mast/stem cell growth factor receptor Kit (Homo sapiens), P10721 [D816V] (P10721 whole entry D816V): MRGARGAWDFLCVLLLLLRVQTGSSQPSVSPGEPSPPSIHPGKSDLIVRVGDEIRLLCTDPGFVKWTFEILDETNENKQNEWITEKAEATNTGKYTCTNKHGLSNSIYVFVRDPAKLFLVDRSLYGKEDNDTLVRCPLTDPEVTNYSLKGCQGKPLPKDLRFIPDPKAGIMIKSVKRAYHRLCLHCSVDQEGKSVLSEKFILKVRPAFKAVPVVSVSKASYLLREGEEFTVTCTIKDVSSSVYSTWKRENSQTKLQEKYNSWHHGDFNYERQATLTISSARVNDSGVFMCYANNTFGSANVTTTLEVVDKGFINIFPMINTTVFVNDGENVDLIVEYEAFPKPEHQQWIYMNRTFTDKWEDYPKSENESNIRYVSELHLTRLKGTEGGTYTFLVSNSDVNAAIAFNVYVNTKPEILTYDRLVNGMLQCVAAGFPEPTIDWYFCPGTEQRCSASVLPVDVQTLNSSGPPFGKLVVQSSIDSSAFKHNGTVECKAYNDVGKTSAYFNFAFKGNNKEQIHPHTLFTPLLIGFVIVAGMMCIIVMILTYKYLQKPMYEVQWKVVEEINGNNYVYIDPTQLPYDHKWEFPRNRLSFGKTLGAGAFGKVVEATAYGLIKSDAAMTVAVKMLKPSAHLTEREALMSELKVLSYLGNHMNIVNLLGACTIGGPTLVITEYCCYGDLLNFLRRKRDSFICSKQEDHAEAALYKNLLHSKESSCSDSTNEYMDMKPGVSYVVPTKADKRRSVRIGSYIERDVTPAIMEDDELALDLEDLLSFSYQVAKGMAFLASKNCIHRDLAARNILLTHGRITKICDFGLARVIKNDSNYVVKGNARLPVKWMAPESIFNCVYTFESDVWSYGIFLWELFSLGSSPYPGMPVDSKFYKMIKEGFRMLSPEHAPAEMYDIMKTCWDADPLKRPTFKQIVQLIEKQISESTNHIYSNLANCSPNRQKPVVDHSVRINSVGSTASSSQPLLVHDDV
# Sequence of Mast/stem cell growth factor receptor Kit (Homo sapiens), P10721 [V560G] (P10721 whole entry V560G): as the sequence (P10721 whole entry D816V) above, with V560G, V816D counted along it
# Sequence of Mast/stem cell growth factor receptor Kit (Homo sapiens) (P10721 whole entry): as the sequence (P10721 whole entry D816V) above, with V816D counted along it
# Sequence of Hepatocyte growth factor receptor (Homo sapiens) (P08581 whole entry): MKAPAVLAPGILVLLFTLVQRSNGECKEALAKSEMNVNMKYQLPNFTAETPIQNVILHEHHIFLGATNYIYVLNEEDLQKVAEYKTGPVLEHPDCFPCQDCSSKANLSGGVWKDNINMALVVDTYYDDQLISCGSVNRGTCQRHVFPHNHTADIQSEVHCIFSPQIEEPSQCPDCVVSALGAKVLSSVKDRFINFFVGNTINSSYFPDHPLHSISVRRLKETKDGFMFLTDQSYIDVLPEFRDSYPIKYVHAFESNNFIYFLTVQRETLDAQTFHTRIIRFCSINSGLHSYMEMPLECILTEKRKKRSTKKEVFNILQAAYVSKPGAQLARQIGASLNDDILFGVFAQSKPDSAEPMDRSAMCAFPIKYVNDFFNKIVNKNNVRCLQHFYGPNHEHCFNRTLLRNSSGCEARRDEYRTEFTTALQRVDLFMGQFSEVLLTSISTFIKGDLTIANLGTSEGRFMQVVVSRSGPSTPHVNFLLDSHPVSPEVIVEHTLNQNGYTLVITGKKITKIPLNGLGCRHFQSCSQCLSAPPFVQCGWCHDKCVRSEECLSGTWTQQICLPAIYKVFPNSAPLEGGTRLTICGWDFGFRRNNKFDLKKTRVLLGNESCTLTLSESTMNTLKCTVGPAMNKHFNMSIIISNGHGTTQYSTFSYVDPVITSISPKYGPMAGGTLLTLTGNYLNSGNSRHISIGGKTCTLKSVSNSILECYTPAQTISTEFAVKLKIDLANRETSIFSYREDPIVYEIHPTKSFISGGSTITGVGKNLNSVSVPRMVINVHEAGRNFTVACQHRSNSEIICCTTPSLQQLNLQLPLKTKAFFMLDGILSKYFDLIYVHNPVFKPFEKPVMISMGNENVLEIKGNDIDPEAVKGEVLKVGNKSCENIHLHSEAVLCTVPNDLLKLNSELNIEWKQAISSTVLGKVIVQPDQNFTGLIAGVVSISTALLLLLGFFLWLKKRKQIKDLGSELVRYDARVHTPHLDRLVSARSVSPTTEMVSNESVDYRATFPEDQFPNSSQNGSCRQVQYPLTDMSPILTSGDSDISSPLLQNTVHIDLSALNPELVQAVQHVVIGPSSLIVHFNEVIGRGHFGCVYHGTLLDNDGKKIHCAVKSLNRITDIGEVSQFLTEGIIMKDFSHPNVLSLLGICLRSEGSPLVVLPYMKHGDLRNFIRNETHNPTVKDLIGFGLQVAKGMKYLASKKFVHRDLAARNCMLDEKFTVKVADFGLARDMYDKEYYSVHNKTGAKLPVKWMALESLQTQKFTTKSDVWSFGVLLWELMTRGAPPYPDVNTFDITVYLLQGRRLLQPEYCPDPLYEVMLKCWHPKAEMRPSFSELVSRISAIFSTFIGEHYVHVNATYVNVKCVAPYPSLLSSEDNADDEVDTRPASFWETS
# Sequence of Tyrosine-protein kinase Lck (Homo sapiens) (P06239 2-509 limits assumed): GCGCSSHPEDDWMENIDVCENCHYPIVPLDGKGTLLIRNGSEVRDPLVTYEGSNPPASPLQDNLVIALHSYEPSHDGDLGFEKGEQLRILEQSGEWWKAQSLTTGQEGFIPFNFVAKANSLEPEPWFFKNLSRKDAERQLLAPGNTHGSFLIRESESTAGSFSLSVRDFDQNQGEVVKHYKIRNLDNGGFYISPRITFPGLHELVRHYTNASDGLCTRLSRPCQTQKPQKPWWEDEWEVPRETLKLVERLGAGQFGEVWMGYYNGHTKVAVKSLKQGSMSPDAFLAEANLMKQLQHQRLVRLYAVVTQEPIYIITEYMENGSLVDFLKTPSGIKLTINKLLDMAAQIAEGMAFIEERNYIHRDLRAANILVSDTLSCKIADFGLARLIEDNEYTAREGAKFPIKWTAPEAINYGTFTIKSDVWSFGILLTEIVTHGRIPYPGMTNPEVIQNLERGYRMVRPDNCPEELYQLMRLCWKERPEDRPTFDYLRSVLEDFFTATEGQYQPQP
# Sequence of Leukocyte tyrosine kinase receptor (Homo sapiens) (P29376 whole entry): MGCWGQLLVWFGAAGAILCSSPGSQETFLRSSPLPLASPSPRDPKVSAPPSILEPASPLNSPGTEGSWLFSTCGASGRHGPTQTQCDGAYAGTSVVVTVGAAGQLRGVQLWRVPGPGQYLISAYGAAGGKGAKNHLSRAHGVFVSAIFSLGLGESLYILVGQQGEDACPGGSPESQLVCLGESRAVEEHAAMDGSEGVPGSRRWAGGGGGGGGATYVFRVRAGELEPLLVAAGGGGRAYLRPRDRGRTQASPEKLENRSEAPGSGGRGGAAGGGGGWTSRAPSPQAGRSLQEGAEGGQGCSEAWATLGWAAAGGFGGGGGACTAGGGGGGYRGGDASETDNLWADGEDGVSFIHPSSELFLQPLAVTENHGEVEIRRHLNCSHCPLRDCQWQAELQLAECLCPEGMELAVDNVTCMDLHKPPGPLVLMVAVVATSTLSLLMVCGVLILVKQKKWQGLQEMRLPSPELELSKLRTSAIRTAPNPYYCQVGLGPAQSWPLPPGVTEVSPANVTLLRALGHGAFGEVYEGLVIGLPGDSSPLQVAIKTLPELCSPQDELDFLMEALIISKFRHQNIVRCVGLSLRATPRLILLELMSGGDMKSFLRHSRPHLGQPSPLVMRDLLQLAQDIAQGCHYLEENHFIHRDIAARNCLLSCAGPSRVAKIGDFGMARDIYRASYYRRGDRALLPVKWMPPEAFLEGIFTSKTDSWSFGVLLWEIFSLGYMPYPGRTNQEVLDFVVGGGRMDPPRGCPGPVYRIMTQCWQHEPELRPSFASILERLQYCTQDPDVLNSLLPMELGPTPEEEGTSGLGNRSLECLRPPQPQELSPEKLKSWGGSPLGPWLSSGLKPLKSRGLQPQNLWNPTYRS
# Sequence of Mast/stem cell growth factor receptor Kit (Homo sapiens), P10721 [T670I] (P10721 whole entry T670I): as the sequence (P10721 whole entry D816V) above, with T670I, V816D counted along it
Structure (SMILES),inhibition [1],inhibition [2],inhibition [3],inhibition [4],inhibition [5],inhibition [6],inhibition [7],inhibition [8],inhibition [9],inhibition [10],inhibition [11],inhibition [12],inhibition [13],inhibition [14],inhibition [15],inhibition [16],inhibition [17],inhibition [18],inhibition [19],inhibition [20]
COc1cc(Nc2nccc(Nc3ccc4c(C)n[nH]c4c3)n2)cc(OC)c1OC,95.8%,10.8%,58.7%,4.19%,43.3%,13.1%,57.9%,34.4%,82.4%,2.14%,33.3%,49.6%,87.4%,44.5%,85.6%,3.5%,14.4%,1.57%,12.3%,21.3%
CCCN(CCS(C)(=O)=O)Cc1ccc(-c2ccc3ncnc(Nc4ccc(OCc5cccc(F)c5)c(Cl)c4)c3c2)o1,4.79%,1.86%,4.14%,2.58%,3.62%,1.8%,3.3%,2.06%,5.97%,2.12%,5.18%,4.64%,7.93%,2.71%,6.38%,4.13%,7.18%,2.91%,5.26%,3.54%
COc1ccc(-c2cc3c(N)ncnc3o2)cc1,8.52%,1.15%,0.89%,-0.3%,-2.59%,4.17%,2.93%,0.2%,5.93%,-0.7%,0.01%,-0.81%,3.66%,1.13%,3.28%,0.56%,2.01%,-2.37%,0.32%,-1.04%
O=C(O[C@H]1CN[C@H](C#Cc2cc3ncnc(Nc4ccc(Cc5ccccc5)cc4)c3s2)C1)N1CCOCC1,3.44%,8.25%,1.8%,1.94%,0.93%,-0.42%,-0.08%,2.19%,8.13%,1.17%,0.57%,0.85%,4.14%,0.33%,3.75%,-0.63%,2.01%,-1.3%,4.56%,-0.21%
COC(=O)Nc1nc2ccc(Oc3ccc(NC(=O)Nc4cccc(Cl)c4)cc3)cc2[nH]1,90.8%,-0.72%,-1.6%,22.5%,57.1%,69.5%,91.2%,2.47%,9.47%,2.31%,1.17%,5.13%,13.5%,4.25%,11.1%,2.64%,2.51%,9.7%,12.3%,10.2%
COc1cccc(-n2ncc3c(N/N=C/c4ccc(F)cc4)ncnc32)c1,17.1%,7.16%,7.84%,5.29%,5.91%,-0.37%,5.46%,13.5%,45.5%,4.1%,3.69%,19.6%,48.7%,14.6%,43.9%,3.7%,5.19%,2.87%,16.6%,3.89%
CNC(=O)c1cccc(C#Cc2cncnc2Nc2ccc(OCc3cccc(F)c3)c(Cl)c2)c1,8.09%,0.89%,3.12%,0.83%,3.3%,1.32%,5.48%,1.2%,1.35%,1.28%,0.16%,3.69%,5.89%,2.02%,2.83%,1.54%,2.26%,3.13%,5.11%,-0.28%
c1cc(-c2cnn3nc(N4CCOCC4)ccc23)nc(NC2CC2)n1,20.9%,0.53%,4.82%,7.12%,3.28%,4.27%,5%,1.31%,3.4%,2.15%,6.33%,3.58%,2.39%,2.01%,3.12%,1.15%,6.24%,-2.37%,2.41%,4.2%
NC(=O)c1sc(-n2cnc3ccc(C(F)(F)F)cc32)cc1OCc1ccccc1Br,5.18%,5.27%,5.73%,2.58%,3.8%,-0.43%,-0.61%,-0.17%,1.85%,3.16%,3.98%,5.8%,6.03%,2.92%,3.3%,1.71%,1.36%,3.13%,-0.12%,4.43%
CC(C)(CO)CNC(=O)c1ccc2c(c1)/C(=N/Nc1ccc(S(N)(=O)=O)cc1)C(=O)N2,6.13%,-0.32%,9.15%,-1.23%,-1.94%,-0.35%,1.1%,0.12%,3.08%,-1.7%,-1.87%,-1.12%,9.87%,-1.58%,8.71%,-2.26%,1.33%,9.65%,9.33%,3.03%
FC(F)(F)c1cccc(-c2nn3ncccc3c2-c2ccnc(Nc3ccc4c(c3)OCCO4)n2)c1,24.6%,1.11%,1.8%,0.93%,3.06%,-1%,5.35%,9.37%,45.8%,2.06%,1.73%,7.06%,39.5%,5.18%,33.9%,4.3%,40%,7.83%,5.36%,1.28%
CS(=O)(=O)CCNCc1coc(-c2ccc3ncnc(Nc4ccc(OCc5ccccc5)cc4)c3c2)c1,8.33%,0.03%,1.72%,2.17%,3.24%,0.76%,2.94%,3.8%,14.4%,4.91%,11.4%,3.61%,8.56%,3.96%,6.66%,5.03%,29.9%,9.58%,9.58%,2.22%
COc1ccc(-c2nn3ncccc3c2-c2ccnc(Nc3ccc4c(c3)OCCO4)n2)cc1,85.2%,-1.73%,0.8%,3.74%,34.7%,9.03%,61.7%,34.8%,66.8%,3.69%,23.5%,13.8%,60.4%,9.96%,55.4%,-0.06%,12.9%,-1.3%,8.57%,-0.81%
